# In PubChem BioAssay AID1053118 (Broad Institute, 2014):
# Measured potencies and affinities stand elsewhere. Values without a mark were called inactive.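 Rule for the calls: active = fitted half-maximal concentration for ATP signal loss at most twice the top valid dose; inconclusive = flat curve between -70 and -30%, or an invalid fit; inactive = flat within ±30%, wrong direction, or potency past limit.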
# Experiment: viability loss in HepG2 hepatoma cells – cell-based, cherry-picks, set 5, cytotoxicity control, dose response (AID 1053118);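 note: 0% = neutral control wells and -100% = mitoxantrone positive control wells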
# Conditions: ATP luminescence, 72 h; series mostly up to 26 µM; activity change, negative = cytotoxicity: at the top concentration
row,SMILES,"activity change, negative = cytotoxicity"
1,Cc1ccc(NC(=O)COC(=O)c2cc(Cl)ccc2[N+](=O)[O-])c(C)c1,-3.95%
2,C[C@H](CO)N1C[C@H](C)[C@H](CN(C)C(=O)Nc2cccc3ccccc23)Oc2c(NC(=O)Nc3ccc(C(F)(F)F)cc3)cccc2C1=O,-13.8%
3,CO[C@@H]1CN(C)C(=O)c2cc(NC(=O)Nc3ccc(Cl)c(Cl)c3)ccc2OC[C@H](C)NC[C@H]1C,-17.4%
4,O=C(Nc1ccccc1F)N1C[C@@H]2[C@H](c3ccccc31)[C@H](CO)N2C(=O)C1CC1,-13.3% [at 23.5 µM]
5,COCC(=O)Nc1ccc2c(c1)C(=O)N(C)[C@@H]1CC[C@@H](CC(=O)NCc3ccccc3Cl)O[C@H]1CO2,5.36% [at 23.5 µM]
6,COc1ccccc1CNc1nc(NCc2cnc(C)cn2)c2sccc2n1,2.3%
7,C[C@@H]1CN([C@@H](C)CO)C(=O)c2cc(NC(=O)C3CCCCC3)ccc2O[C@@H]1CN(C)Cc1ccc(-c2ccccc2)cc1,-15.3%
8,C[C@@H]1CN([C@H](C)CO)C(=O)c2cc(-c3ccccc3)cnc2O[C@@H]1CN(C)C(=O)c1cccc(F)c1,-6.46%
9,CC(NC(=O)CSc1ccc(S(=O)(=O)N2CCOCC2)cn1)c1ccc(Cl)cc1Cl (stereo not given),13.9%
10,C[C@@H]1CN([C@@H](C)CO)C(=O)c2cc(NC(=O)C3CCCCC3)ccc2O[C@H]1CN(C)Cc1ccc(-c2ccccc2)cc1,-0.237%
11,C[C@H](CO)N1C[C@H](C)[C@@H](CN(C)Cc2ccc(-c3ccccc3)cc2)Oc2ccc(NC(=O)CCCN(C)C)cc2C1=O,-3.63%
12,COC(=O)C[C@H]1CC[C@H]2[C@H](COc3ccc(NC(=O)Cc4cccs4)cc3C(=O)N2C)O1,-12.2%
13,C[C@H](CO)N1C[C@H](C)[C@@H](CN(C)Cc2ccc(-c3ccccc3)cc2)Oc2ccc(NC(=O)C3CCCCC3)cc2C1=O,-13.4%
14,COc1ccc(CN(C2CCCC2)S(=O)(=O)c2ccc(-n3cnnn3)cc2)cc1OC,0.181%
15,CO[C@H]1CN(C)C(=O)c2cc(NC(=O)Nc3cc(Cl)cc(Cl)c3)ccc2OC[C@@H](C)NC[C@@H]1C,-10.7%
16,Cc1cc(C)n2ncc(C(=O)NCc3ccc(Cl)cc3)c2n1,-17.4%
17,Cc1ccc(-c2nc3ncccc3o2)cc1NC(=O)c1ccco1,-3.25%
18,CN(C)C(=O)c1ccc(-c2ccc3c(c2)[C@H]2[C@H](CCN2C(=O)c2ccc(F)cc2)[C@@H](CO)N3C)cc1,-48.7% [at 23.5 µM]

row,SMILES,"activity change, negative = cytotoxicity"
1,Cc1ccccc1S(=O)(=O)N1CC[C@H]2[C@H](CO)Nc3ccc(-c4ccc(C#N)cc4)cc3[C@H]21,-3.85%
2,NC(=O)C1=C[C@H](c2coc3ccccc3c2=O)C[C@H](OCCCCO)O1,-5.67%
3,Cc1ccc(S(=O)(=O)N2CC[C@@H]3[C@@H](CO)Nc4ccc(-c5cccc(C(=O)N(C)C)c5)cc4[C@@H]32)cc1,54.7%
4,O=C(OCC(O)C(O)COC(=O)c1ccccc1)c1ccccc1 (stereo not given),-20%
5,Cc1ccc([N+](=O)[O-])cc1NC(=O)CN(C(=O)c1ccccc1Cl)C1CCCCC1,-5.3%
6,CCOC(=O)c1cnc(SCc2nc(N)nc(Nc3ccc(OC)cc3)n2)nc1N,22.1%
7,C[C@H]1CN([C@@H](C)CO)C(=O)c2cccc(NC(=O)Nc3ccc(C(F)(F)F)cc3)c2O[C@H]1CN(C)C(=O)Nc1cccc2ccccc12,-14.3% [at 23.5 µM]
8,COC(=O)C[C@H]1CC[C@@H]2[C@H](COc3ccc(NC(=O)Cc4cccs4)cc3C(=O)N2C)O1,8.89% [at 23.5 µM]
9,C[C@H](CO)N1C[C@H](C)[C@@H](CN(C)C(=O)c2cccc(F)c2)Oc2ncc(-c3ccccc3)cc2C1=O,-14.7%
10,COC(=O)C[C@H]1CC[C@@H]2[C@@H](COc3ccc(NC(=O)Cc4cccs4)cc3C(=O)N2C)O1,-5.57%
11,Cc1cccc(NC(=O)Nc2ccc(S(=O)(=O)Nc3onc(C)c3C)cc2)c1,-16.9%
12,Cc1cccc(NC(=O)c2ccc(C3SCC(=O)N3CCc3ccccc3)cc2)c1 (stereo not given),-23.6%
13,COCC(=O)Nc1ccc2c(c1)C(=O)N(C)[C@H]1CC[C@@H](CC(=O)NCc3ccccc3Cl)O[C@H]1CO2,-14%
14,O=C(Nc1ccccc1F)N1C[C@H]2[C@@H](c3ccccc31)[C@@H](CO)N2C(=O)C1CC1,-10.7%
15,C[C@@H](O)C#Cc1ccc2c(c1)O[C@@H](CN(C)C)[C@@H](C)CN([C@@H](C)CO)S2(=O)=O,-17.3%
16,COc1ccc(-c2oc3ncnc(NCCCN4CCOCC4)c3c2-c2ccc(OC)cc2)cc1,19.9%
17,C[C@H](O)C#Cc1ccc2c(c1)O[C@H](CN(C)C)[C@@H](C)CN([C@H](C)CO)S2(=O)=O,-5.83%
